Measurements published in PubChem BioAssay.
Calls of active or inactive are those of the source.

Columns and labels:
[1] = small molecules captured by biotinylated probe aFSTL3 – biochemical, small-molecule microarray, fluorescence 635/667, stem cell growth factor project, primary screen (AID 1064); settings: higher = more signal;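 further: measures binding of the biotinylated anti-FSTL3 antibody to printed compounds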
[2] = binders from COS7 lysate, DM2A8 probe, primary screen, torsin A project, cell lysate, small-molecule microarray, fluorescence 635/667 (AID 1065); settings: higher = more signal, COS7 lysate expressing mutant human TOR1A
[3] = small molecules captured by biotinylated probe aFGF2 – biochemical, small-molecule microarray, fluorescence 635/667, stem cell growth factor project, primary screen (AID 1067); settings: higher = more signal;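 further: measures binding of biotinylated aFGF2 protein to printed compounds on slides; z-score merges feature fluorescence and signal-to-noise across triplicate slides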
[4] = small molecules captured by biotinylated probe aFGF10 – biochemical, small-molecule microarray, fluorescence 635/667, stem cell growth factor project, primary screen (AID 1071); settings: higher = more signal;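 further: score merges 667 nm spot intensity and signal to noise from triplicate slides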
[5] = target: Neurogenic locus notch homolog protein 2 (Homo sapiens) (UniProt Q04721); assay: small molecules binding Notch2 protein – biochemical, small-molecule microarray, 635 nm fluorescence, stem cell growth factors, primary screen (AID 1073); settings: higher = more signal
[6] = target: Pro-neuregulin-1, membrane-bound isoform (Homo sapiens) (UniProt Q02297); assay: small molecules binding neuregulin-1 protein – biochemical, small-molecule microarray, fluorescence 635/667, psychiatric disease protein project, primary screen (AID 1075); settings: NRG1 binding, 635 nm fluorescence, higher = more signal;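 further: score combines 667 nm spot fluorescence with signal to noise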
Pro-neuregulin-1, membrane-bound isoform (Homo sapiens), sequence (Q02297 whole entry, looked up, the tested form may be a part, canonical isoform): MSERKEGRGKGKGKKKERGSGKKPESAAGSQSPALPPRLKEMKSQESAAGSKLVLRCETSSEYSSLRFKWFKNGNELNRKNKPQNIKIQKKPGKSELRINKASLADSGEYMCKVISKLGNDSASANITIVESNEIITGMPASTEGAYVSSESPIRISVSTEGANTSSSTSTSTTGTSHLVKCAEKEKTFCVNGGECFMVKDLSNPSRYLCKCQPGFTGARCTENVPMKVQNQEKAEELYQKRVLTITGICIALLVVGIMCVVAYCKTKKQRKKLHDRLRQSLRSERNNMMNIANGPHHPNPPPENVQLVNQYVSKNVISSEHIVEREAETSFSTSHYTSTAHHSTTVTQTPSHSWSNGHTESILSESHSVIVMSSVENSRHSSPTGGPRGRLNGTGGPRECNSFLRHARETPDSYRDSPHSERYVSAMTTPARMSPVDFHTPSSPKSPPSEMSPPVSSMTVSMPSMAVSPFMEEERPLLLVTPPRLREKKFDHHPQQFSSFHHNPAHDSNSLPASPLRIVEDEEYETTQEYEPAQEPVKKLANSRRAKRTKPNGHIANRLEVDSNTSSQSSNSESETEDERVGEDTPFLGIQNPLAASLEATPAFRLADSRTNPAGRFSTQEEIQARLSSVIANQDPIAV

[7] = system: Neuregulin-1 EGF-like domain; assay: small molecules binding NRG1 EGF domain – biochemical, small-molecule microarray, 635 nm fluorescence, primary screen (AID 1081); settings: higher = more signal;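 further: binding of the protein to compounds printed on small-molecule microarray slides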
[8] = FRG1 expression reporter modulators in myotubes – cell-based, C2C12 myotubes, firefly/Renilla luciferase, luminescence, FRG1 inhibition for FSHD, primary screen (AID 1084); settings: FRG1 promoter luciferase, higher = more signal, called active from +8 up or from −8 down
[9] = small molecules captured by biotinylated probe aFST – biochemical, small-molecule microarray, fluorescence 635/667, stem cell growth factor project, primary screen (AID 1086); settings: higher = more signal;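 further: score merges 667 nm fluorescence with signal-to-noise of each printed compound spot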
[10] = binders of probe aHhip on microarray, primary screen, stem cell growth factor project, biochemical, small-molecule microarray, fluorescence 635/667 (AID 1087); settings: higher = more signal;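 further: score merges spot fluorescence at 667nm with spot signal to noise ratio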
[11] = system: PRMT1 (protein arginine N-methyltransferase 1); assay: small molecules binding arginine methyltransferase PRMT1 – biochemical, small-molecule microarray, 635 nm fluorescence, primary screen (AID 1088); settings: higher = more signal;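 further: binding of Prmt1 protein to compounds spotted on small-molecule microarray slides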
[12] = growth effects on S. cerevisiae YJM789 – YJM789 clinical isolate, OD600, 24 h, basal, primary screen (AID 1089); settings: higher = more signal, called active from +8 up or from −8 down;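 further: growth of clinical yeast isolate S. cerevisiae YJM 789 seeded 1000 cells per well; test concentration not given here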
[13] = S. pombe growth modifiers, basal conditions – strain 972, OD600, 24 h, no modulator, primary screen (AID 1090);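 further: basal condition with compound alone and no growth modifier present; test concentration not given here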; settings: S. pombe 972 growth, higher = more signal, called active from +8 up or from −8 down
[14] = budding yeast growth modifiers under rapamycin – strain BY4716, OD600, 96 h, primary screen (AID 1091); further: test concentration not given here; settings: S. cerevisiae BY4716 + rapamycin, higher = more signal, called active from +8 up or from −8 down
[15] = target: Torsin-1A-interacting protein 2 (Homo sapiens) (UniProt Q8NFQ8); assay: small molecules binding lysate-expressed LULL1 – cell lysate, human LULL1 lysate, 635/667 nm fluorescence, primary screen (AID 1092); settings: small-molecule microarray, hLULL1 lysate binding, 635 nm fluorescence; higher = more signal;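 further: probe is lysate of COS7 cells overexpressing human LULL1; score merges per-feature 667 nm fluorescence with signal-to-noise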
Torsin-1A-interacting protein 2 (Homo sapiens), sequence (Q8NFQ8 whole entry, looked up): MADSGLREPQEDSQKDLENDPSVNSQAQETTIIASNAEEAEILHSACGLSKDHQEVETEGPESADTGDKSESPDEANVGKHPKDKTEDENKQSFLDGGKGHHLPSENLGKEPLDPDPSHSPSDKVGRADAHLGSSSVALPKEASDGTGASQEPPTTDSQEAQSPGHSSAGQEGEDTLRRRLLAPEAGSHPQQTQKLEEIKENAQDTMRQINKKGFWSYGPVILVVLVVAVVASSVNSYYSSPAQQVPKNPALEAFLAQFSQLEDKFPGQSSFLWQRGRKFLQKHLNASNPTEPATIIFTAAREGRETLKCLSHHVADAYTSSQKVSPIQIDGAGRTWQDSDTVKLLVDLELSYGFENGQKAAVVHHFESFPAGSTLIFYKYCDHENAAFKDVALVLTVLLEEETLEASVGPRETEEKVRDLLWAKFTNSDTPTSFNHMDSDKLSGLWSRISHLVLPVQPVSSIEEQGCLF

[16] = optical density change of DRC41 E. coli – strain DRC41, OD650, 24 h, E. coli filamentation project, primary screen (AID 1093);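 further: MC1000 strain lacking acrAB efflux and sulA so SOS filamentation is blocked; test concentration not given here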; settings: E. coli DRC41 growth, higher = more signal, called active from +8 up or from −8 down
[17] = probe aLefty2 binding to arrayed compounds – biochemical, biotinylated probe, 635/667 nm fluorescence, primary screen (AID 1094); settings: small-molecule microarray, higher = more signal;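 further: score merges spot fluorescence near 667 nm with spot signal-to-noise ratio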
[18] = system: Noggin (protein binding on small-molecule microarray); assay: small molecules binding Noggin protein – biochemical, 635/667 nm fluorescence, primary screen (AID 1095); settings: 635 nm fluorescence, higher = more signal;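 further: score merges 667 nm feature fluorescence with signal to noise over triplicate slides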
[19] = target: Neurogenic locus notch homolog protein 3 (Homo sapiens) (UniProt Q9UM47); assay: small molecules binding NOTCH3 protein – biochemical, 635/667 nm fluorescence, primary screen (AID 1096); settings: small-molecule microarray, 635 nm fluorescence, higher = more signal
Neurogenic locus notch homolog protein 3 (Homo sapiens), sequence (Q9UM47 whole entry, looked up): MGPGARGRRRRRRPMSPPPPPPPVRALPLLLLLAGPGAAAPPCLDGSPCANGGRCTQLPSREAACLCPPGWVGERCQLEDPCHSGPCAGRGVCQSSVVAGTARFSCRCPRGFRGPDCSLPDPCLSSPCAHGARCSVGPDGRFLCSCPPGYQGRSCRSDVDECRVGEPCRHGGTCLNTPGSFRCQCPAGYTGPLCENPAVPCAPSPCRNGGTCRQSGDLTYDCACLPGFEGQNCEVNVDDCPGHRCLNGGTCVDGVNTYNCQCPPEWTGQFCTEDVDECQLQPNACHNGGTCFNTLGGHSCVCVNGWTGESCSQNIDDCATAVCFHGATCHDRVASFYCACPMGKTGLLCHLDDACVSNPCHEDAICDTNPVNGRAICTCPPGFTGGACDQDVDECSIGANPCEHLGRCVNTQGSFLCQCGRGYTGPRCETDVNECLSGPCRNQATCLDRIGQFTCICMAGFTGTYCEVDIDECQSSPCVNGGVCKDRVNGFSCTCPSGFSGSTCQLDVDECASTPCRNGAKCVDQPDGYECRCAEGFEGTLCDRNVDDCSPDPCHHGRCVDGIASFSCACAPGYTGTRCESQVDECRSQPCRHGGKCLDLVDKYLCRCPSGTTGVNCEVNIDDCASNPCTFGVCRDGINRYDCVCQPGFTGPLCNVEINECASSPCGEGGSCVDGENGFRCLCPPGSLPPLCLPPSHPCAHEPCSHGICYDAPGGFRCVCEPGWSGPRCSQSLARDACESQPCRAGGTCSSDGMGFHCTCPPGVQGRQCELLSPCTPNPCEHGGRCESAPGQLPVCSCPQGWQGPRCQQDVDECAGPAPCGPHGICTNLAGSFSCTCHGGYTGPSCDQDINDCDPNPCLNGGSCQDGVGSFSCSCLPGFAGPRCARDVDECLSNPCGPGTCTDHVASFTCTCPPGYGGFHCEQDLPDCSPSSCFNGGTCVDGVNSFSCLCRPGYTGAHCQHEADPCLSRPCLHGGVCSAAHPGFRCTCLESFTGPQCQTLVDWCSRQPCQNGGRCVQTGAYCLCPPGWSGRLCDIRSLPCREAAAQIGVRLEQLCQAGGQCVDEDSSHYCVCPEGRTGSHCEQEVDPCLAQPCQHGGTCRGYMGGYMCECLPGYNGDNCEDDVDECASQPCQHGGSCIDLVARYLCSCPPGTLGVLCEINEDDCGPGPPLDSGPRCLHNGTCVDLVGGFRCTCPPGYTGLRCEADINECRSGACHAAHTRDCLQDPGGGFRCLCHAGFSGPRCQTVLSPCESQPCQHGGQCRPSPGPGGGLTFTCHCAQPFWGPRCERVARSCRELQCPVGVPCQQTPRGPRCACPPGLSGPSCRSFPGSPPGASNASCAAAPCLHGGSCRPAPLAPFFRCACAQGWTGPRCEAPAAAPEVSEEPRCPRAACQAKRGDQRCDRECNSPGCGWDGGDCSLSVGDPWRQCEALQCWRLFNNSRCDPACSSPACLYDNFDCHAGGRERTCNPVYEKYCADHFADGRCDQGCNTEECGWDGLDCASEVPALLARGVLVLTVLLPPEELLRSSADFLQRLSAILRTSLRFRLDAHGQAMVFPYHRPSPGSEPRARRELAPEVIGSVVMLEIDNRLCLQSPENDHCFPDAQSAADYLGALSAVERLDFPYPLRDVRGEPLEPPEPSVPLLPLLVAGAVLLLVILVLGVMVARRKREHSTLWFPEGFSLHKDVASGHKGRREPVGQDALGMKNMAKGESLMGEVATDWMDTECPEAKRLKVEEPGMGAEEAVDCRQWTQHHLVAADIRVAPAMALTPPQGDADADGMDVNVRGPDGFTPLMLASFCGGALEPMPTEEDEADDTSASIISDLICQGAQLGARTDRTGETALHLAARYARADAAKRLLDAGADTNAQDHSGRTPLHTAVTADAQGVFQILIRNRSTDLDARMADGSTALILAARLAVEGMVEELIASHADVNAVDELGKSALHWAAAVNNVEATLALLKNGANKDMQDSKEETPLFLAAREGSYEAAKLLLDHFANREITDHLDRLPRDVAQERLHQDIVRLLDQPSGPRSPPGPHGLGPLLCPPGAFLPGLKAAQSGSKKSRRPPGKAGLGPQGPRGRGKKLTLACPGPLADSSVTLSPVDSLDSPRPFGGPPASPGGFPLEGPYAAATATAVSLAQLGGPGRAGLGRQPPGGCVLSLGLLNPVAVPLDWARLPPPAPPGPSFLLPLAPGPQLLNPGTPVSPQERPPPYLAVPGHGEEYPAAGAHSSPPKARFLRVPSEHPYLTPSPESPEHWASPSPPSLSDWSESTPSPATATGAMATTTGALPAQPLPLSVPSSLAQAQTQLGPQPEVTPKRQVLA

[20] = probe aEGFR binding to arrayed compounds – biochemical, biotinylated probe, 635/667 nm fluorescence, primary screen (AID 1097); settings: small-molecule microarray, higher = more signal;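 further: probe is a biotinylated anti-EGFR antibody binding compounds printed on slides; score combines fluorescence near 667 nm and signal to noise of each spot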

SMILES	composite z-score [1]	composite z-score [2]	composite z-score [3]	composite z-score [4]	composite z-score [5]	composite z-score [6]	composite z-score [7]	z-score [8]	composite z-score [9]	composite z-score [10]	composite z-score [11]	z-score [12]	z-score [13]	z-score [14]	composite z-score [15]	z-score [16]	composite z-score [17]	composite z-score [18]	composite z-score [19]	composite z-score [20]
CC(C)(C)OC(=O)CC[C@@]1(C(=O)O)N=C(c2ccc(OCCCO)cc2)O[C@@H]1c1ccccc1N=[N+]=[N-]	1.09	1.56	0.0918	1.11	0.984	1	1.15	6.94 (inactive)	0.457	-0.277	1.15	0.949 (inactive)	0.419 (inactive)	-0.286 (inactive)	2.15	0.484 (inactive)	0.553	-0.569	0.104	0.325
COC(=O)c1ccc(C(O)C2C=CC3C(=O)N(C)C(=O)C3N2NC(=O)OC(C)(C)C)o1 (stereo not given)	-0.0154	0.252	0.0942	1.03	1.48	1.34	1.29	0.896 (inactive)	0.76	-0.0024	1.36	-0.0904 (inactive)	0.771 (inactive)	0.122 (inactive)	3.01	-1.09 (inactive)	0.177	0.356	0.526	0.0419
O=C1O[C@H](c2ccccc2)[C@H](c2ccccc2)N2[C@H]1[C@@H](C(=O)NC[C@H](O)c1ccccc1)[C@]1(C(=O)Nc3ccc(C#CCCO)cc31)[C@H]2c1ccc(O)cc1	0.326	-0.543	-0.103	-0.465	-0.42	0.0538	-0.51	0.08 (inactive)	-0.445	0.245	-0.0718	-0.383 (inactive)	-0.0869 (inactive)	0.105 (inactive)	-0.217	0.092 (inactive)	0.0249	-0.984	-0.415	-0.194
CC(C)N1C(=O)C[C@@](C(=O)NCc2ccccc2)(c2ccc([N+](=O)[O-])cc2)[C@H]1c1ccc(CO)cc1	0.539	1.22	-0.138	-0.136	0.0796	-0.524	1.25	0.167 (inactive)	-0.699	-0.201	1.01	0.296 (inactive)	-0.203 (inactive)	-0.881 (inactive)	3.48	0.796 (inactive)	0.16	-0.112	0.199	-0.167
C=CC(COC(C)=O)NS(=O)(=O)c1ccc(Br)cc1 (stereo not given)	-0.647	0.58	-0.105	0.366	0.363	0.0456	0.583	-0.747 (inactive)	0.0296	0.174	0.1	-0.141 (inactive)	-0.467 (inactive)	-0.9 (inactive)	0.185	-0.975 (inactive)	0.0216	0.598	0.604	0.0749
Cc1ccc(S[C@]2(C(=O)NCC(C)C)CC(=O)N(Cc3ccccc3Cl)[C@@H]2c2ccc(CO)cc2)cc1	1.27	-0.48	-0.151	-0.584	-1.36	-0.612	-0.232	-2.55 (inactive)	-0.982	-0.284	-0.446	-0.259 (inactive)	-0.751 (inactive)	-0.0993 (inactive)	0.294	-0.0077 (inactive)	-0.0216	-1.98	-1.5	-0.228
O=c1cccc(CCc2ccccc2)o1	-0.587	-0.322	-0.0909	0.0466	-0.321	0.93	1.16	1.17 (inactive)	-0.104	0.0251	1.08	-0.951 (inactive)	-2.06 (inactive)	0.102 (inactive)	1.8	-0.97 (inactive)	-0.117	0.491	0.621	-0.171
COCCOC(=O)N1C(=O)[C@@]2(c3cc(C#CCC(C(=O)OC)C(=O)OC)ccc31)[C@H](c1ccccc1OCCO)N1[C@H](c3ccccc3)[C@H](c3ccccc3)OC(=O)[C@H]1[C@@H]2C(N)=O	-0.0037	0.532	0.0495	1.17	0.923	1.42	1.21	-0.885 (inactive)	0.0716	0.107	1.17	1.47 (inactive)	0.951 (inactive)	4.79 (inactive)	2.74	1.12 (inactive)	0.0074	0.726	1.1	-0.0346
CCOC(=O)C1=CCC(c2ccc([N+](=O)[O-])cc2)N(S(=O)(=O)c2ccc(C)cc2)C1 (stereo not given)	0.557	-0.0288	-0.0878	0.294	0.716	0.459	0.81	-2.47 (inactive)	0.406	-0.174	-0.394	1.33 (inactive)	2.26 (inactive)	4.61 (inactive)	1.28	0.638 (inactive)	0.0478	-0.281	0.422	0.0296
CC(C)C(=C=CC[C@@H](O)c1ccccc1OCCO)C[C@@H](O)c1ccccn1	-0.438	-0.0682	-0.153	0.477	0.0623	0.0795	1.19	-0.306 (inactive)	0.272	0.176	0.439	2.46 (inactive)	-0.18 (inactive)	-1.1 (inactive)	2.67	-0.0287 (inactive)	-0.126	0.538	0.878	-0.099
CN(C)C(=O)[C@@]1(CCC(=O)OC(C)(C)C)N=C(c2ccc(OCCCO)cc2)O[C@H]1c1ccccc1	1.01	2.11	0.112	0.31	-0.282	1.92	1.33	-0.624 (inactive)	0.356	0.597	1.41	-0.365 (inactive)	-0.0946 (inactive)	-0.213 (inactive)	3.55	-0.444 (inactive)	0.346	0.94	0.0453	0.0197
COc1ccc(C#Cc2ccc3c(c2)[C@]2(C(=O)N3)[C@H](C(=O)NC[C@H](O)c3ccccc3)[C@H]3C(=O)O[C@H](c4ccccc4)[C@H](c4ccccc4)N3[C@@H]2c2ccccc2OCCO)cc1	-0.185	0.324	0.0128	0.688	1.29	1.56	1.19	0.162 (inactive)	0.653	-0.0994	1.54	2.23 (inactive)	2.01 (inactive)	4.39 (inactive)	2.94	0.413 (inactive)	0.0179	1.4	1.06	-0.0192
O=C1O[C@@H](c2ccccc2)[C@@H](c2ccccc2)N2[C@@H](c3ccc(OCCO)cc3)[C@]3(C(=O)Nc4ccccc43)[C@@H](C(=O)Nc3nc4ccccc4s3)[C@H]12	0.509	0.58	0.0732	0.962	1.49	1.45	1.3	-3.08 (inactive)	1.01	0.629	1.53	1.46 (inactive)	1.15 (inactive)	2.44 (inactive)	3.34	0.344 (inactive)	0.321	1.3	1.11	0.224
COCCOC(=O)N1C(=O)[C@@]2(c3cc(C#CCC(C(=O)OC)C(=O)OC)ccc31)[C@H](C(=O)N1CCN(c3ncccn3)CC1)[C@H]1C(=O)O[C@H](c3ccccc3)[C@H](c3ccccc3)N1[C@@H]2c1ccc(OCCO)cc1	-0.462	0.185	-0.0293	0.0875	0.213	0.386	1.06	-0.644 (inactive)	0.0723	-0.0088	1.55	-0.485 (inactive)	0.196 (inactive)	5.21 (inactive)	2.26	1.36 (inactive)	-0.184	0.668	0.946	-0.141
C=CCC(OC(C)=O)[C@@H]1[C@@H](N(Cc2cccc3ccccc23)C(=O)c2ccc(C)cc2)c2cc(OCCCO)ccc2N1C(=O)Cc1ccc(OC)cc1 (stereo not given in full)	-0.186	0.307	-0.117	0.29	0.0151	0.0635	-0.391	-1.71 (inactive)	0.146	-0.0994	0.479	-3.36 (inactive)	0.365 (inactive)	-1.4 (inactive)	-0.204	0.761 (inactive)	-0.128	0.146	-0.139	-0.0828
O=C1C=CC(=O)[C@@H]2CC(COc3ccccc3)=C3[C@@H](CCc4ccccc4)OB(O)C[C@@H]3[C@H]12	0.232	2.47	-0.132	0.272	0.222	-0.18	0.184	-1.29 (inactive)	-0.467	0.176	0.702	0.168 (inactive)	-8.15 (active)	0.203 (inactive)	-0.188	-0.125 (inactive)	-0.289	0.533	0.49	0.0338
CN(C)CCCNC(=O)[C@@]1(Cc2ccccc2I)c2ccccc2C(=O)N(Cc2ccccc2C(F)(F)F)[C@H]1c1ccc(CO)cc1	0.459	-1.14	-0.22	-0.935	-0.936	1.74	1.23	-1.1 (inactive)	-0.309	-0.0645	1.05	-0.0554 (inactive)	-19.8 (active)	-2.58 (inactive)	3.45	-0.971 (inactive)	-0.16	-1.16	-0.848	-0.295
C=CCN1C(=O)[C@]2(O[C@H](CCO)[C@@H]([Si](C)(C)c3ccc(OC)cc3)[C@@H]2C)c2cc(NC(=O)[C@H](C)O)ccc21	-0.561	0.363	-0.0158	1.08	0.327	1.35	1.2	-3.94 (inactive)	-0.412	-0.216	1.53	0.83 (inactive)	-0.759 (inactive)	1.31 (inactive)	2.77	0.64 (inactive)	-0.166	0.392	1.02	-0.151
CCCCCN1CC=CC23O[C@@H]4/C=C\CCCOC(=O)C4[C@H]2C(=O)N(CCCCCCO)[C@@H]3C1=O (stereo not given in full)	-0.19	0.109	-0.103	-0.525	-0.774	0.729	1.28	-1.19 (inactive)	-0.645	-0.37	-0.0832	-3.85 (inactive)	-2.83 (inactive)	-2.64 (inactive)	3.32	1.61 (inactive)	-0.147	-0.471	-0.0559	0.0538
